# Screening results as filed in PubChem.
# Only some compounds are listed: those with a hit (about 2.8% of all), similar ones and a draw of the others.
# CF NFkB block: blocks PAF-induced NF-kB reporter in cystic fibrosis cells; KKLEB NF-kB-GFP reporter, GFP fluorescence overnight; inhibition, % at 5 µM; 360,000 compounds, 0.86% hits;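 active = at least 50% inhibition at 5 µM, scaled per plate between neutral and stimulator controls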;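 also: PAF is a Pseudomonas aeruginosa culture filtrate used as stimulus; plate controls were PAF-stimulated DMSO wells for no effect and unstimulated DMSO wells for full effect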
# Shn3 inh set2: Schnurri-3 reporter inhibition in Clone20 osteoblasts; AID 588674; inhibition, % at 12.5 µM; 360,000 compounds, 0.52% hits; Clone20 osteoblast Shn3 3'UTR firefly luciferase, 24 h;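 active = mean inhibition of at least 75% with every replicate also reaching 75%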;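 also: 0% = median of neutral control wells and 100% = pilot-screen positive control compound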
# Peg3 prom inh: reduces Peg3 promoter-driven luciferase expression in HeLa. HeLa PEG-Prom luciferase reporter, luminescence, overnight. inhibition, % at 20 µM. AID 588405. 360,000 compounds, 1.7% hits;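 active = inhibition of at least 50% at 20 µM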
# HIF-2a inh: inhibitors of HIF-2a; 786-0 RCC cells HIF-2a reporter, luciferase luminescence, overnight; inhibition, % at 18.8 µM; 360,000 compounds, 0.72% hits;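 active = inhibition of the luminescence signal of 40% or more relative to plate controls, in a single-dose primary screen at 18.75 µM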
# TRPM1 prom inh: MITF TRPM1 promoter inhibition in SK-MEL-5 cells; SK-MEL-5 TRPM1 promoter luciferase, 24 h; inhibition, % at 12.5 µM; 330,000 compounds, 0.83% hits;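 active = mean inhibition across replicates of 60% or more, whatever share of single replicates reaches that level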
# KKLEB cytotox: reduces viability of KKLEB cystic fibrosis airway cells | KKLEB CF airway cells viability, ATPlite luminescence, overnight; hits give low values; cells stimulated with P. aeruginosa culture filtrate | activity change (cytotoxicity), % at 5 µM | 360,000 compounds, 0.36% hits | AID 602141;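 active = corrected activity change at or below -50% at 5 µM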
# Mdm2-MdmX confirm: Mdm2/MdmX (human) interaction inhibition, confirmed | AID 504601 | SaOS-2 split-luciferase Mdm2/MdmX complementation, luminescence | 740 compounds, 99% hits | inhibition, % at 8 µM | shares compounds with HIF-2a inh;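 active = mean inhibition of the luminescence signal across two replicates at or above 26 percent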
# Target sequence (O15151 whole entry, looked up): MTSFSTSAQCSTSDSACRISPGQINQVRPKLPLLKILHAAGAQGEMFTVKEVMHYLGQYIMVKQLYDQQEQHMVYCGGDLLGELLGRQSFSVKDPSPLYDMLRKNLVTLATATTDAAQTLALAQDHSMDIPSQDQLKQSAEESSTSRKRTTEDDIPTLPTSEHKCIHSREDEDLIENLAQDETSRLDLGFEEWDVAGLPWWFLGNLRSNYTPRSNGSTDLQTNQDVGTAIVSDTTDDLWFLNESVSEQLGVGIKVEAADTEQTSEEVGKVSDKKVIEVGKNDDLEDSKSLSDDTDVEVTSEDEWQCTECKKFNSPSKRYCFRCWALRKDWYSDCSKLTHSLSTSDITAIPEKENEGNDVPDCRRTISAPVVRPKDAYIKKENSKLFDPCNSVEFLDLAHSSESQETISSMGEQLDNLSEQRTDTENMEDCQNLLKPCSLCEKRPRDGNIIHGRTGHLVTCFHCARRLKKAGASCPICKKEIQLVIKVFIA
# Target sequence (Q00987 whole entry, looked up): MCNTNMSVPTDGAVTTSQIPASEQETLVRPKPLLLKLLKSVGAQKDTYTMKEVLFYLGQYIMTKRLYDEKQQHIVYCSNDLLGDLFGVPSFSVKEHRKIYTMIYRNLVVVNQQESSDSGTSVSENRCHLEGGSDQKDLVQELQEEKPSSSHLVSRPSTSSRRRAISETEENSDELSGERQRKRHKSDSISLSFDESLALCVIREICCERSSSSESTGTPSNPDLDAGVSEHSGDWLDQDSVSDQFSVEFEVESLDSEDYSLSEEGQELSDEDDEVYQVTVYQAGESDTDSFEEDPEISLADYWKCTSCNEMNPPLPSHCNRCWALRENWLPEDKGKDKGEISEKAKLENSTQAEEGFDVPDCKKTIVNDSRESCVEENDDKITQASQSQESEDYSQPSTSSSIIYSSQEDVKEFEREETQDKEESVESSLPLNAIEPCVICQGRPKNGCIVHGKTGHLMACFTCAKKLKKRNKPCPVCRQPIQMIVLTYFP
# HIF-2a inh conf: HIF-2a inhibition, single concentration confirmation. shares compounds with HIF-2a inh. 786-0 RCC cells, HIF-2a luciferase reporter luminescence, overnight. inhibition, % at 18.8 µM. 1,800 compounds, 56% hits;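 active = mean inhibition across four replicates of at least 40 percent at the single tested concentration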
# HIF-1a counter: inhibits HIF-1a reporter, a counter-screen for HIF-2a inhibitors. shares compounds with HIF-2a inh. MiaPaCa-2 HIF-1a luciferase reporter, desferoxamine, overnight. inhibition, % at 18.8 µM. 1,800 compounds, 72% hits. AID 651589;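 active = mean inhibition of the reporter signal across four replicates at the single tested dose of 50% or more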
# Starred values were filed as active, the others as inactive; u = inconclusive; x = no result shown.
SMILES,CF NFkB block,Shn3 inh set2,Peg3 prom inh,HIF-2a inh,TRPM1 prom inh,KKLEB cytotox,HIF-2a inh conf,HIF-1a counter,others
CCCCCN1C(=O)c2cc(OC)ccc2[C@@]2(C(=O)OCC)Cc3cc(OC)ccc3[C@@H]12,x,x,x,80.9*,x,x,92.3*,105.9*,
C=C1C(=O)O[C@H]2[C@H]1[C@H](OC(=O)CC(=O)O[C@@H]1C[C@@H](C)[C@@H]3C=CC(=O)[C@@]3(C)[C@H]3OC(=O)C(=C)[C@H]13)C[C@@H](C)[C@H]1C=CC(=O)[C@]12C,46.6,84.6,22.4,-3.0,10.3,-8.0,x,x,
CN(C)C(=O)O/N=C(\N)COc1ccc(C(C)(C)C)cc1,5.4,-16.9,107.4*,60.0*,-9.7,-6.1,-76.1,-45.0,Mdm2-MdmX confirm=103.0*
CCOC(=O)[C@]12Cc3cc(C)ccc3[C@H]1N(C1CCCCC1)C(=O)c1ccccc12,x,x,x,87.6*,x,x,96.7*,105.8*,
CNC(=O)Oc1ccc(N(C)C)cc1C(C)C,-7.7,2.8,6.4,10.7,-15.1,7.6,x,x,
C=C1C(=O)O[C@@H]2C[C@@H](C)[C@@H]3C4OC4C(=O)[C@@]3(C)[C@@H](O)[C@H]12 (stereo not given in full),91.8*,79.1,95.9*,88.1*,101.1*,-45.7,94.8*,104.1*,
Cc1cc([N+](=O)[O-])c2ccccc2[n+]1[O-],-8.2,u,108.3*,47.8*,78.2*,-11.9,x,x,Mdm2-MdmX confirm=103.2*
C[C@H]1CC[C@@H]2[C@@H](C)[C@H]3[C@H](C[C@H]4[C@@H]5CC=C6C[C@@H](O[C@@H]7O[C@H](CO)[C@H](O)[C@H](O[C@@H]8O[C@H](CO)[C@@H](O)[C@H](O)[C@H]8O)[C@H]7O[C@@H]7O[C@@H](C)[C@H](O)[C@@H](O)[C@H]7O)CC[C@]6(C)[C@H]5CC[C@]34C)N2C1,-2.5,6.9,31.7,87.0*,42.7,8.4,30.7,67.5*,
CC[C@]12C=CCN3CCC4(c5cc(Br)c(OC)cc5N(C)C4[C@@](O)(C(=O)OC)[C@@H]1OC(C)=O)C32 (stereo not given in full),15.7,0.1,12.3,40.5*,6.1,-17.8,-4.0,15.4,
CC(C)C12CN3CC(C(C)C)(CN(C1)C3c1cccnc1)C2=O (stereo not given),7.9,1.6,21.1,17.6,6.9,-3.2,x,x,
C=C1C(=O)[C@@]23C[C@H]4[C@@H]5[C@@]6(C)CCC[C@@]57[C@@H]2[C@@H](O)[C@@H]1C[C@H]3[C@H]7N4C6,74.0*,-52.5,92.7*,68.8*,x,1.7,x,x,Mdm2-MdmX confirm=101.2*
Cc1cccc(OP(=O)(NCc2ccccc2)Oc2cccc(C)c2)c1,6.1,70.8,34.2,67.6*,-10.6,-9.6,0.0,79.5*,
CNC(C(=O)c1ccccc1)C(OC)c1ccc(C)cc1 (stereo not given),4.7,0.2,-9.2,-28.3,-1.3,0.9,x,x,
CCN(CC)C(=O)c1ccc(NC(=O)c2ccc(-n3cncn3)c([N+](=O)[O-])c2)cc1,-3.1,8.3,-13.9,-1.3,4.2,8.1,x,x,
CCOC(=O)[C@]12Cc3ccccc3[C@H]1N(C(C)C)C(=O)c1ccccc12,x,x,x,31.1,x,x,x,x,
CCC1(CCC(C)C)C(=O)NC(=S)NC1=O,-3.6,53.1,8.3,14.7,-17.4,-1.9,x,x,
CCN(CC)C(=O)c1ccc(NC(=O)c2cccc(C(F)(F)F)c2)cc1,1.0,19.9,-28.6,-31.7,-15.2,-1.7,x,x,
Fc1cccc(-c2ccc3c(c2)CN(c2cccc(Cl)c2)Cc2cnnn2-3)c1,-9.8,-4.1,-34.4,-17.8,x,-11.5,x,x,
CCOC(=O)[C@]12Cc3c(cc(OC)c(OC)c3OC)[C@H]1N(C1CCCCC1)C(=O)c1ccccc12,x,x,x,76.4*,x,x,90.0*,105.4*,
CCOC(=O)[C@]12Cc3cc(OC)ccc3[C@H]1N(C)C(=O)c1cc(OC)ccc12,x,x,x,11.8,x,x,x,x,
COc1ccc(OC)c(N=Cc2c(O)[nH]c(=O)[nH]c2=O)c1,-1.8,-2.5,-1.2,4.9,-1.4,17.0,x,x,
C[C@H]1CCC[C@H](O)CCCCCc2cc(O)cc(O)c2C(=O)O1,34.9,-11.6,22.3,6.8,-3.1,10.7,x,x,
CCOC(=O)[C@]12Cc3ccc(C)cc3[C@H]1N(C1CCCCC1)C(=O)c1ccccc12,x,x,x,81.0*,x,x,95.5*,98.3*,
CC1CCC(C(C)C)C(OC(=O)Cn2c(COc3ccccc3)[n+](C)c3ccccc32)C1 (stereo not given),73.6*,59.8,94.5*,-10.4,97.2*,-72.5*,x,x,Mdm2-MdmX confirm=102.2*
Cn1c(O)c(Cc2cccc(Cl)c2Cl)c(=O)n(C)c1=O,-10.1,2.6,-2.8,3.2,3.3,4.3,x,x,
SMILES,CF NFkB block,Shn3 inh set2,Peg3 prom inh,HIF-2a inh,TRPM1 prom inh,KKLEB cytotox,HIF-2a inh conf,HIF-1a counter,others
Nc1c(C(=O)NC2CCCC2)c2nc3ccccc3nc2n1CC1CCCO1 (stereo not given),22.2,-8.7,27.6,10.6,-1.8,-8.7,x,x,
CC1=CC2OC3CC4OC(=O)C=CC=CC(=O)OCCC(C)C(O)C(=O)OCC2(CC1)C4(C)C31CO1 (stereo not given),89.5*,97.8*,97.0*,75.5*,103.5*,-19.5,71.2*,103.2*,
CC1CCC/C=C/C2CC(O)CC2C(O)/C=C/C(=O)O1 (stereo not given),79.4*,84.4,59.7*,45.9*,85.0*,-60.4*,33.7,77.7*,Mdm2-MdmX confirm=103.0*
CC[C@H](C)[C@@H]1NC(=O)CNC(=O)c2csc(n2)[C@H](C(C)(C)O)OC(=O)C(C)(C)[C@H](CCCC(C)(Cl)Cl)OC(=O)c2csc1n2,83.1*,56.4,65.1*,42.2*,x,-90.7*,44.1*,88.4*,
C=C1C(=O)OC2C1CCC(C)C1(O)C=CC(=O)C21C (stereo not given),50.0,62.9,106.2*,47.3*,74.8*,-13.5,13.4,99.0*,
CSc1ncc(Cl)c(C(=O)O)n1 (tested in a mixture with another compound),-15.0,-17.8,21.1,2.2,-3.1,1.2,x,x,
Fc1ccc(N2Cc3ccccc3-n3nncc3C2)cc1,-3.6,13.0,3.2,-4.3,x,-8.3,x,x,
CC(=NCCCn1ccnc1)c1c(O)n(C2CCCCC2)c(=O)[nH]c1=O,6.9,-42.4,7.1,11.6,-0.1,0.0,x,x,
Cc1nc2ccccc2c(=O)n1-c1c(Cl)cccc1Cl,0.8,-21.2,29.0,8.5,x,-4.6,x,x,
